High-throughput results deposited in PubChem by several laboratories.
In the library only some 2.8% were active in any assay of this set; here they are far more common.
PP1 inh: counter-screen for PP5 inhibitors: inhibitors of human PP1-alpha; AID 2235; 0.9% of 320,000 active; purified PP1alpha, OMFP fluorescence; inhibition, % at 6.7 µM; P62136;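 active = inhibition above the mean inhibition of all tested compounds plus 3 SD, computed separately for each screening campaign, cut at about 15% in these data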
SKKanGAS inh: blocks kanamycin growth of S. pyogenes SKKanGAS strain; BacTiter-Glo, 6 h; 1.3% of 300,000 active; inhibition, % at 7.5 µM;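 active = mean replicate score, as percent of positive control median, at least 50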;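 also: strain carries kanamycin resistance gene driven by streptokinase promoter and grows in 40 µg/ml kanamycin; loss of luminescence reflects streptokinase promoter inhibition or plain growth inhibition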
PP5 primary: blocks human protein phosphatase 5 activity; P53041; purified PP5c, OMFP substrate fluorescence; inhibition, % at 6.7 µM; 0.18% of 320,000 active;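 active = inhibition above the campaign's mean inhibition across all tested compounds plus 3 SD, cut at about 9.5% in these data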
Exocytosis inh: blocks lytic granule exocytosis; AID 651702; 0.66% of 360,000 active; inhibition, % at 10 µM; TALL-104 LAMP-1 surface exposure, flow cytometry; cells stimulated with thapsigargin and PMA;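 active = inhibition above about 55%, limit read from the data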
IDE act: IDE (human) activation, cell-based; HEK cells, FAbeta-B cleavage, fluorescence polarization; 0% vehicle, 100% cell-free pure enzyme wells; 0.073% of 340,000 active; activation, % at 5.96 µM;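 active = activation above the mean of all tested compounds plus 3 SD, set per screening campaign, cut at about 17% in these data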
IDE cell inh: cellular human IDE inhibition; P14735; HEK cells, FAbetaB cleavage, fluorescence polarization; inhibition, % at 5.59 µM; 0.41% of 320,000 active;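 active = percent inhibition above the average of all tested compounds plus 3 SD, set per screening campaign, cut at about 16% in these data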;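 also: IDE supplied by intact live HEK cells; FP after avidin binding of uncleaved biotin substrate so inhibition keeps polarization high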
Of the large screens only hits and unclear results are named; the others gave an inactive call.

CCOc1ccc(C(=O)NC2CC(=O)N(c3ccc4c(c3)OCCO4)C2)cc1 (centres undefined)	none
O=C(O)CC12CC3CC(C1)CC(n1ncc(NCC4CCCO4)c(Cl)c1=O)(C3)C2 (centres undefined)	none
O=c1cc(-c2ccccc2Cl)oc2c(NS(=O)(=O)c3cc(Cl)cc(Cl)c3O)ccc(O)c12	PP1 inh 26.8, SKKanGAS inh 109.1
O=C(Oc1ccc(Cl)c2cccnc12)c1cccnc1	SKKanGAS inh 68
CCc1ccc(S(=O)(=O)Nc2ccc(O)c3c(=O)cc(-c4ccccc4Cl)oc23)cc1	Exocytosis inh 75.6
C[C@@H]1CN([C@@H](C)CO)C(=O)c2cc(Br)cnc2O[C@H]1CN(C)Cc1ccccc1C(=O)O	none (no result: PP1 inh, SKKanGAS inh, PP5 primary, IDE act, IDE cell inh)
CCN(CC)C(=O)C1=C(C)N(CCC2=CCCCC2)C(=O)C(CC(=O)NC(c2ccccc2)c2ccccc2)C1 (centres undefined)	none (no result: PP1 inh, SKKanGAS inh, PP5 primary, IDE act, IDE cell inh)
O=C(/C=C/c1ccco1)NC(=S)Nc1ccc(N2CCOCC2)c(Cl)c1	SKKanGAS inh 87.1
O=C(C1=C(O)C(=O)N(CCCn2ccnc2)C1c1ccccc1)c1ccco1 (centres undefined)	none
Cc1ccccc1OCC(=O)Nc1ccc(C(=O)Nc2ccccc2C(=O)O)cc1	SKKanGAS inh 59
COc1ccc(/C=C/c2nc3ccccc3c(=O)o2)cc1	none
N#CC1=C(S)N(c2ccc(F)cc2)C2(CCCCC2)NC1=O	Exocytosis inh 80.6
CC(C)C[C@@]12C(=O)N(c3cccc(F)c3)C(=O)N1[C@H](c1ccc(F)cc1)[C@@H]1C(=O)N(C3CCCCC3)C(=O)[C@@H]12	none
Cc1ccc(-c2csc(N3C(=N)SCC3=O)n2)cc1	none (no result: Exocytosis inh, IDE act)
O=C(Nc1nnc(SCc2ccc(F)cc2)s1)c1ccc2c(c1)C(=O)N(c1ccccc1Cl)C2=O	SKKanGAS inh 54.2
Cc1ccc(F)c(NC(=O)/C(C#N)=C(\O)c2ccc(C(C)(C)C)cc2)c1	SKKanGAS inh 59.1
Cc1ccc(C(=O)C2=C(O)C(=O)N(Cc3ccco3)C2c2cccc(Br)c2)o1 (centres undefined)	PP1 inh 22, SKKanGAS inh 52
CCOc1ccc(NC(=O)CN(C)S(=O)(=O)c2cccc3cccnc23)cc1	none
O=C1C2C3C=CC(C3)C2C(=O)N1CC1CCCO1 (centres undefined)	none (no result: SKKanGAS inh)
COCC(=O)O[C@]1(CCN(C)CCCc2nc3ccccc3[nH]2)CCc2cc(F)ccc2[C@@H]1C(C)C	Exocytosis inh 63
Cc1cnc(C(=O)Nc2nnc(SCc3c(Cl)cccc3Cl)s2)cn1	SKKanGAS inh 102.5
Cc1[nH]n(C(N)=S)c(=O)c1N=Nc1cccc(C(F)(F)F)c1	none
O=c1oc(C2(O)CCCCC2)cc2ccc(-c3ccc4[nH]ccc4c3)cc12	none (no result: PP1 inh, SKKanGAS inh, PP5 primary)
CCCCn1c(O)c(N=NC(=O)c2ccncc2)c2cc(Br)ccc21	SKKanGAS inh 83.4
O=C(CN1C(=O)/C(=C/c2ccc(C(F)(F)F)cc2)Sc2ccccc21)NCCCN1CCOCC1	none
Cc1ccc(S(=O)(=O)NN2CCCCCC2)cc1	none (no result: PP1 inh, SKKanGAS inh, PP5 primary, IDE act, IDE cell inh)
O=C(Cn1ccc(NC(=O)OCc2ccccc2)nc1=O)NCCCn1ccnc1	none (no result: SKKanGAS inh)
COCCN(C(=O)CSc1nnc(-c2ccccc2F)o1)c1c(N)n(Cc2ccccc2)c(=O)[nH]c1=O	none (no result: PP1 inh, SKKanGAS inh, PP5 primary, IDE act, IDE cell inh)
Cc1cc(C)c(CSc2ncc(-c3ccc([N+](=O)[O-])cc3)[nH]2)c(C)c1	SKKanGAS inh 73
CN(C)CCC(=O)N1C/C(=C/c2ccccc2)C(=O)/C(=C\c2ccccc2)C1	Exocytosis inh 67.8 (no result: PP1 inh, SKKanGAS inh, PP5 primary, IDE cell inh)
Cc1sc2cc3c(c(C(=O)c4ccccc4)[n+]2c1C)-c1cccc2cccc-3c12	SKKanGAS inh 55 (no result: Exocytosis inh, IDE act)
Clc1ccc2c(N/N=C/c3ccccc3Br)ccnc2c1	Exocytosis inh 92.5
Brc1cc2c(cc1C1Nc3ccccc3C3C=CCC31)OCO2 (centres undefined)	SKKanGAS inh 63.7
CC(C)OC(=O)N(C)C[C@H]1OCc2cnnn2CCCC(=O)N([C@H](C)CO)C[C@H]1C	none (no result: PP1 inh, SKKanGAS inh, PP5 primary, IDE act, IDE cell inh)
O=C(NCc1cccnc1)/C(=C/c1ccc(-c2ccc(Cl)cc2)o1)S(=O)(=O)c1ccccc1	Exocytosis inh 86.7
COc1ccc2c3c(cccc13)N(C)N=C2C	PP1 inh 16.6
CCN(CC)c1ccc(/C=N/NC(=O)CCC(=O)NCc2ccccc2)c(O)c1	SKKanGAS inh 55.8
Cc1ccc(S(=O)(=O)Nc2ccc(C(=O)Nc3ccncc3)cc2)cc1	none
C/C(=N\NC(=O)c1ccc(-c2ccccc2)cc1)C1C(=O)c2ccccc2C1=O	SKKanGAS inh 129.8
C[C@@H]1CN([C@H](C)CO)C(=O)CCCn2nncc2CO[C@@H]1CN(C)S(=O)(=O)c1ccc2c(c1)OCCCO2	none (no result: PP1 inh, SKKanGAS inh, PP5 primary, IDE act, IDE cell inh)
O=C(Nc1nc2c(F)cc(F)cc2s1)c1ccccn1	SKKanGAS inh 72.3
CSCCC(NC(=O)c1ccc(Cl)c([N+](=O)[O-])c1)C(=O)N1CCN(C/C=C/c2ccccc2)CC1 (centres undefined)	none
Cc1ccc2nc(Cl)c(C3CC(c4cccs4)=NN3C(=O)CCC(=O)O)cc2c1 (centres undefined)	none
COC(=O)C(CC(=O)c1ccc(C)cc1)n1nc(C)cc1C (centres undefined)	Exocytosis inh 56.6
Cc1ccc(C)c(NC(=S)N/N=C2/CCCCc3ccccc32)c1	SKKanGAS inh 55
CC(C)(C)NC(=O)CSc1nc(O)cc(=O)[nH]1	none
O=C(CN1C(=O)COc2ccccc21)NCCCN1CCOCC1	none
Cc1ccccc1OCC(=O)Nc1ccccc1N1CCCCC1	SKKanGAS inh 57
O=C(CN1C(=O)c2ccc([N+](=O)[O-])cc2C1=O)Nc1cc(S(=O)(=O)N2CCOCC2)ccc1Cl	none
CN(Cc1ccccc1)c1nc2c(c(=O)n(C)c(=O)n2C)n1CCCc1ccccc1	Exocytosis inh 66
c1ccc(-c2noc(C3CCC3)n2)nc1	none (no result: IDE act)
O=C(COC(=O)c1ccc(S(=O)(=O)N2CCOCC2)cc1)NCc1ccco1	none (no result: PP1 inh, SKKanGAS inh, PP5 primary, IDE act, IDE cell inh)
Cc1[nH]n(C2=NCCS2)c(=O)c1N=Nc1cccc(C(F)(F)F)c1	SKKanGAS inh 82.7
Cc1oc2ccc(O)cc2c1C(=O)c1ccccc1	none
Cc1ccc(C(O)(C(=O)NNc2ccc3ccccc3n2)c2ccc(C)cc2)cc1	SKKanGAS inh 71
Cc1ccc2nc(NC(=O)c3ccccn3)sc2c1	SKKanGAS inh 85.3
Oc1ccc(N=Nc2ccc3c(c2)OCO3)c2ccccc12	SKKanGAS inh 88 (no result: Exocytosis inh, IDE act)
CCN(CC)c1ccc(/C=N/NC(=O)CNC(=O)C2COc3ccccc3O2)c(O)c1 (centres undefined)	SKKanGAS inh 58.5
Cc1cc(C(=O)CSc2nc3ccccc3c(=O)n2C)c(C)n1CC1CCCO1 (centres undefined)	none (no result: PP1 inh, PP5 primary, Exocytosis inh, IDE act, IDE cell inh)
O=C(c1cnn2c(C(F)(F)F)cc(-c3ccc(F)cc3)nc12)N1CCc2ccccc2C1	SKKanGAS inh 62
Cc1ccc(C(=O)Oc2ccc(Cl)c3cccnc23)cc1[N+](=O)[O-]	SKKanGAS inh 51
Cc1ccccc1Nc1c(-c2cccnc2)nc2ccccn12	none
O=C1CCCc2cc3c(cc21)CC1(C3)Cc2cc3c(cc2C1)C(=O)CCC3	none
COc1ccc(C(C#N)CC(=O)c2ccc(OC)c(OCc3ccccc3)c2)cc1OC (centres undefined)	none (no result: PP1 inh, SKKanGAS inh, PP5 primary, IDE act, IDE cell inh)
COc1cccc(/C=N/NC(=O)Cn2cnc3c2c(=O)n(C)c(=O)n3C)c1	none (no result: IDE act)
